Source: PubChem BioAssay (NCI)
This is part of a sample that, as a whole, favours compounds with a hit. Of some 83,000 tested, about 20% had one in any assay.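 Testing used 96-well plates and a 48-hour single-concentration exposure. Example: -40 means 40% of the starting cells died.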 The source made the active and inactive calls.

The molecules below were run on EKVX NSCLC (assay: NCI-60 one-dose screen, 48 h (100 = growth as untreated, 0 = no growth, -100 = all killed)). Settings: 10 µM unless noted.
Experimental: Growth inhibition of the EKVX human Non-Small Cell Lung tumor cell line is measured as a screen for anti-cancer activity. Cells are grown in 96 well plates and exposed to the test compound for 48 hours. Compounds are tested at a single concentration, which is 10^-5 M for most compounds. The reported endpoint is percent growth (GI% or GIPRCNT), where numbers from 0 - 100% represent growth inhibition, and numbers from -100% - 0 represent cell death. For example, a value of 40 represents 60% growth inhibition. A value of 0 means no net growth occurred over the course of the experiment. A value of -40 indicates 40% of cells at the beginning of the experiment died by the end of the experiment. A value of -100 means all cells are dead at the end of the experiment.
NCI-60 Human Tumor Cell Lines Screen was performed using the standard one-dose NCI protocol, which is described in more detail at https://dtp.cancer.gov/discovery_development/nci-60/default.htm.
Compounds with GIPRCNT values below 10 were considered active. Activity score was based on GIPRCNT using the following formula: […]
Score is 0 for GIPRCNT values of 100 or above, 50 for GIPRCNT values of 0, and 100 for GIPRCNT values of -100.

Structure (SMILES)	growth
N#Cc1c(-c2cccc(Cl)c2)cc(-c2cccnc2)[nH]c1=O	100% (inactive)
COc1nc(/C=C\Nc2ccc3c(c2)OCCOCCOCCOCCO3)nc(OC)n1	91.8% (inactive)
O=C(Nc1cccnc1Nc1ccccc1)c1cn(Cc2cccc(Oc3ccccc3)c2)nn1	59.8% (inactive)
CCCCn1c(NC(C)=O)c(S(=O)(=O)c2ccccc2)c2nc3ccccc3nc21	95.5% (inactive)
COc1c2c(cc3c1C(=O)N[C@@H]1[C@@H](O)[C@@H](O)[C@H](O)C[C@@H]31)OCCO2	98.2% (inactive)
COC(=O)Cn1c2c(c3c(OC)cccc31)C(=O)c1ccccc1-2	103% (inactive)
Cc1c2cnccc2c(C)c2c1c1cc(CO)ccc1n2C	-15.2% (active)
O=C1/C(=C/c2ccccn2)SC(=S)N1N1CCOCC1	90.6% (inactive)
O=C(NN1C(=O)CSC1c1cccc([N+](=O)[O-])c1)c1ccc(NC(=O)c2ccccn2)cc1 (stereo not given)	97.7% (inactive)
COc1ccc(NC(=O)c2ccc(Nc3ncnc4c3cnn4-c3cccc(F)c3)cc2)cc1	101% (inactive)
O=C1Nc2ccc(Cl)cc2/C1=C/c1ccc[nH]1	32.8% (inactive)
CNC(=O)c1cc(Oc2ccc3c(c2)sc2nc(-c4cc(C(F)(F)F)cc(C(F)(F)F)c4)cn23)ccn1	45.1% (inactive)
Cc1nc2sc(C(=O)Nc3ccccn3)c(N)c2cc1C(C)O (stereo not given)	86% (inactive)
COC(=O)c1ccc2cc(OC)c(OC)cc2c1	84.8% (inactive)
CN1C(=O)/C(=C/c2ccc(C(=O)Nc3ncc(Cc4cc(Cl)ccc4Cl)s3)cc2)SC1=S	67% (inactive)
Fc1ccc2[nH]cc(-c3nc(-c4c[nH]c5c(Cl)nccc45)cs3)c2c1	63.2% (inactive)
O=C(C[C@]1(O)C(=O)Nc2ccc(Br)cc21)c1ccco1	107% (inactive)
Brc1ccc(Nc2nc(Nc3cnc4ccccc4c3)c3[nH]cnc3n2)cc1	40.3% (inactive)
COc1cc2c(cc1OCCCN1CCN(C(=S)SCCC(C#N)(c3ccccc3)c3ccccc3)CC1)N=C[C@@H]1CCCN1C2=O	-95.6% (active)
COC12C=C/C(=C(/C(=O)OCc3csc(SC)n3)C(=O)CCCCCCCCC3(OC)C=C/C(=C(/C(=O)OCc4cnc(SC)s4)C(=O)CCCCCCCC1)O3)O2 (stereo not given)	33.5% (inactive)

Structure (SMILES)	growth
COc1ccc(-c2cc(C(=O)N3N=C(c4ccc(N)cc4)CC3c3ccc(Cl)cc3)c3ccccc3n2)cc1 (stereo not given)	41% (inactive)
Cc1cc(O)cc(-c2nn(C)cc2-c2cc(N3CCOCC3)nc(-c3cccnc3)n2)c1	52.3% (inactive)
CCCC(=O)NC(c1ccc2c(c1)OCO2)c1cc(Cl)c2cccnc2c1O (stereo not given)	30.1% (inactive)
CC(C)CCC[C@@H](C)[C@H]1CC[C@H]2[C@@H]3CC=C4c5sc(Nc6cc(C(F)(F)F)cc(C(F)(F)F)c6)nc5CC[C@]4(C)[C@H]3CC[C@]12C	97% (inactive)
O=C1/C(=C/c2cccc(Br)c2)COc2ccc(O)cc21	78.4% (inactive)
O=C(Nc1cc(Cl)ccc1O)c1ccccc1Nc1ccnc(C(F)(F)F)c1	75.8% (inactive)
CCOC(=O)NC(=S)n1oc(=O)c2ccccc21	101% (inactive)
Cc1ccc(O)c(NC(=O)c2cccc(Nc3ccnc(C(F)(F)F)c3)c2)c1	41.7% (inactive)
O=C(Cn1nc(-c2cccc3ccccc23)ccc1=O)NCc1cccc(Cl)c1	21% [50 µM] (inactive)
CC1SC(c2ccccc2O)N(NC(=O)CCC(=O)c2nc3ncccc3[nH]2)C1=O (stereo not given)	85.7% (inactive)
Cc1cc(C(=O)CCCC(=O)c2cc(C)c(O)c(C)c2)cc(C)c1O	111% (inactive)
CCOC(=O)C/C(=N\Nc1cc(=O)[nH]c2ccc(C)cc12)C(=O)OCC	109% (inactive)
COc1ccc2c(c1)C(C)Cc1c(ncnc1-n1cnc3cc(C)ccc31)N2C (stereo not given)	40.3% (inactive)
Nc1ncccc1O	120% (inactive)
c1ccc(-c2nc3ccccc3[nH]2)c(OCCCCCOc2ccccc2-c2nc3ccccc3[nH]2)c1	68.2% (inactive)
c1csc(-c2cn3nc(-c4c[nH]c5ccccc45)sc3n2)c1	36% (inactive)
O=C(Nc1ccccc1O)c1ccc(CNc2ccnc(C(F)(F)F)c2)cc1	52.7% (inactive)
CC(C)c1ccc2c(c1)CC[C@H]1[C@](C)(C(=O)OCC#CCN3CCCC3)CCC[C@]21C	74.8% (inactive)
COc1cc(/C=C/c2cn[nH]c2-c2ccc(C)cc2)cc(OC)c1OC	47.8% (inactive)
N#CC1=C(N)Oc2c(sc3c(F)cccc23)C1c1ccc([N+](=O)[O-])cc1 (stereo not given)	-2.24% (active)
